Experimental data published in PubChem BioAssay AID651548 (Broad Institute, 2012).
Hit rate of the full screen: of about 57,000 compounds, about 200 (0.35%) were called active. Only a selection was taken, and actives are over-represented in it overall. Values without a mark were called inactive.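 How the source made its calls: active means mean inhibition of replicates at least 50% and every single replicate also reaching 50%; inconclusive means mean inhibition at least 50% but some replicate falls below 50%; inactive means mean inhibition under 50%.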

What follows are compounds tested against Histone-lysine N-methyltransferase EZH2 (Homo sapiens) (UniProt Q15910) (assay: inhibition of PRC2 H3K27 methylation – biochemical, DELFIA time-resolved fluorescence, single point, primary screen (AID 651548;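 further: dimethyl H3K27 on biotinylated H3 21-44 peptide detected by antibody; plate controls were median neutral control wells for no effect and median positive control wells for full effect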)). Conditions: DELFIA TRF, 1 h, at 12.5 µM, stronger effect = higher value.
Sequence of Histone-lysine N-methyltransferase EZH2 (Homo sapiens) (Q15910 whole entry, looked up): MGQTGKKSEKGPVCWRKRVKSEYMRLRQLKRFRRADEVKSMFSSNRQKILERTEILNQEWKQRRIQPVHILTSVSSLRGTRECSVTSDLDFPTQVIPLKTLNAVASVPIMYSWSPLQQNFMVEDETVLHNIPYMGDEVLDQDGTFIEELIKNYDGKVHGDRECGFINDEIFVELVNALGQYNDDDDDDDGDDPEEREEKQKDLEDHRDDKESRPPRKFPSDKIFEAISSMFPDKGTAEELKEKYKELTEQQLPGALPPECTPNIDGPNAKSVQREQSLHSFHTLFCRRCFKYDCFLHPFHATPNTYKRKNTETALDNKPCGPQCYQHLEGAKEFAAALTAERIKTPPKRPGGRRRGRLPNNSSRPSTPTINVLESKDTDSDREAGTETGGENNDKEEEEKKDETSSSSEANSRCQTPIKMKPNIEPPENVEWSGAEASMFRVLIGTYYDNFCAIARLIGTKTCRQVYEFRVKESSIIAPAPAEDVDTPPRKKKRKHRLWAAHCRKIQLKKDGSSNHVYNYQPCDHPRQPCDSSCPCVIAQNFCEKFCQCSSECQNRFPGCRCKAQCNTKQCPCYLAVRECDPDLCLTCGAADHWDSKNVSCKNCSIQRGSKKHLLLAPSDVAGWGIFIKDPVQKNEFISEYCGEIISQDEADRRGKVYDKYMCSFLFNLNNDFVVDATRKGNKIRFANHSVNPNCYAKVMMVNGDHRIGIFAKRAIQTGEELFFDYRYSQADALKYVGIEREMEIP

SMILES	inhibition
CC(C)NC(=O)N(C)C[C@H]1Oc2ncc(-c3ccccc3F)cc2C(=O)N([C@@H](C)CO)C[C@@H]1C	-0.301%
O=C(C[C@@H]1C=C[C@@H](NS(=O)(=O)c2ccc(F)cc2)[C@@H](CO)O1)NCCN1CCCCC1	7.22%
C[C@@H]1CN([C@H](C)CO)S(=O)(=O)c2ccc(-c3ccccc3)cc2O[C@@H]1CN(C)C(=O)C1CC1	7.84%
CC(C)NC(=O)Nc1ccc2c(c1)CC(=O)N([C@H](C)CO)C[C@H](C)[C@@H](CN(C)C(=O)Nc1ccc(F)cc1)O2	-14.2%
C[C@@H]1CN([C@@H](C)CO)C(=O)c2cc(C3=CCCC3)cnc2O[C@H]1CN(C)C(=O)c1ccccn1	-1.13%
CCCNC(=O)Nc1ccc2c(c1)C(=O)N(C)C[C@H](OC)[C@H](C)CN(Cc1ccncc1)[C@H](C)CO2	-16.3%
CO[C@H]1CN(C)C(=O)c2ccc(NC(=O)c3cnccn3)cc2OC[C@@H](C)N(C(C)=O)C[C@H]1C	7.05%
COCC(=O)N(C)C[C@@H]1Oc2ncc(-c3ccccc3OC)cc2C(=O)N([C@@H](C)CO)C[C@@H]1C	16.6%
CCNC(=O)C[C@@H]1CC[C@@H](NC(=O)NC2CCCCC2)[C@H](CO)O1	-1.26%
COc1cccc(S(=O)(=O)N[C@H]2C=C[C@@H](CC(=O)NCc3ccc(F)cc3)O[C@@H]2CO)c1	13.3%
CO[C@@H]1CN(C)C(=O)c2ccc(NC(=O)C3CCC3)cc2OC[C@H](C)N(C(=O)CN(C)C)C[C@H]1C	0.087%
CO[C@H]1CN(C)C(=O)c2cc(NC(=O)C3CCCC3)ccc2OC[C@@H](C)N(C(=O)CC2CC2)C[C@@H]1C	4.88%
CN(C)C(=O)C[C@H]1CC[C@H](NC(=O)NC2CCCC2)[C@@H](CO)O1	6.6%
OC[C@H]1O[C@@H](OCc2ccccc2)[C@H](O[C@@H]2OC[C@](O)(CO)[C@H]2O)[C@@H](O)[C@@H]1O	10.5%
CO[C@@H]1CN(C)C(=O)c2cc(NC(=O)Nc3ccc4c(c3)OCO4)ccc2OC[C@@H](C)NC[C@@H]1C	3.91%
CCC(=O)N1C[C@@H](C)[C@H](OC)CN(C)C(=O)c2ccc(NC(=O)COC)cc2OC[C@@H]1C	2.05%
CO[C@@H]1CN(C)C(=O)c2cc(NC(=O)C3CCOCC3)ccc2OC[C@@H](C)NC[C@@H]1C	5.55%
CCCNC(=O)Nc1ccc2c(c1)OC[C@H](C)N(Cc1ccccc1)C[C@H](C)[C@H](OC)CN(C)C2=O	-21.6%
COc1ccccc1C(=O)Nc1ccc2c(c1)C(=O)N(C)C[C@@H](OC)[C@@H](C)CN(C)[C@H](C)CO2	1.85%
CN(C)CC(=O)Nc1ccc2c(c1)[C@H]1C[C@@H](CC(=O)NCc3ccccn3)O[C@@H](CO)[C@H]1O2	-17%
Cc1ccccc1S(=O)(=O)NCC[C@@H]1CC[C@H](NC(=O)C2CC2)[C@@H](CO)O1	-14.1%

SMILES	inhibition
CO[C@@H]1CN(C)C(=O)c2cc(NC(=O)c3ccno3)ccc2OC[C@@H](C)N(S(C)(=O)=O)C[C@@H]1C	4.22%
COc1cccc(-c2cnc3c(c2)C(=O)N([C@H](C)CO)C[C@@H](C)[C@H](CN(C)Cc2ccc(F)cc2)O3)c1	10%
O=C(C[C@H]1C[C@@H]2c3cc(NC(=O)C4CCC4)ccc3O[C@@H]2[C@@H](CO)O1)NCCN1CCCCC1	1.25%
COc1cccc(-c2cnc3c(c2)C(=O)N([C@@H](C)CO)C[C@H](C)[C@H](CN(C)C(C)=O)O3)c1	1.62%
CCCNC(=O)N(C)C[C@H]1Oc2cc(-c3ccncc3)ccc2S(=O)(=O)N([C@H](C)CO)C[C@@H]1C	2.1%
CCC(=O)Nc1ccc2c(c1)C(=O)N(C)C[C@H](OC)[C@@H](C)CN(Cc1cccnc1)[C@H](C)CO2	2.36%
C[C@@H]1CN([C@H](C)CO)S(=O)(=O)c2ccc(C#CCC3CCCC3)cc2O[C@H]1CN(C)Cc1ccc(C(=O)O)cc1	58.1% (active)
Cc1ccc(S(=O)(=O)N[C@@H]2CC[C@H](CCn3cc(-c4cccc(F)c4)nn3)O[C@@H]2CO)cc1	-11.1%
O=C(C[C@@H]1C=C[C@H](NC(=O)C2CCOCC2)[C@H](CO)O1)NCc1ccncc1	7.09%
COCC(=O)N(C)C[C@@H]1Oc2ncc(C#C[C@H](C)O)cc2C(=O)N([C@@H](C)CO)C[C@@H]1C	-0.468%
CCCN(C)C[C@H]1OCCCC[C@H](C)Oc2ccc(NS(=O)(=O)c3ccc(C)cc3)cc2C(=O)N([C@@H](C)CO)C[C@H]1C	-43.7%
CO[C@@H]1CN(C)C(=O)c2ccc(NC(=O)c3ccccn3)cc2OC[C@@H](C)N(C(=O)C2CCCCC2)C[C@H]1C	-0.858%
O=C(Nc1ccccc1F)N[C@H]1C=C[C@H](CC(=O)N2CCCCC2)O[C@H]1CO	11.6%
O=C(C[C@@H]1C=C[C@H](NC(=O)C2CCC2)[C@@H](CO)O1)NCC1CC1	10.5%
O=S(=O)(NCC[C@H]1CC[C@@H](NS(=O)(=O)c2ccccc2Cl)[C@@H](CO)O1)c1ccc(Cl)cc1	-8.5%
CC(C)NC(=O)N(C)C[C@@H]1Oc2cc(C#C[C@H](C)O)ccc2S(=O)(=O)N([C@@H](C)CO)C[C@H]1C	8.88%
CC1=COC(O[C@@H]2O[C@H](CO)[C@@H](O)[C@H](O)[C@H]2O)C2C1CC(O)C2CO (some centres not stated)	58.6% (active)
CO[C@H]1CN(C)C(=O)c2ccc(NC(C)=O)cc2OC[C@@H](C)NC[C@H]1C	-8.55%
COc1cccc(C(=O)Nc2ccc3c(c2)OC[C@H](C)N(C(C)=O)C[C@@H](C)[C@@H](OC)CN(C)C3=O)c1	6.08%
COC(=O)C1=CO[C@@H](O[C@@H]2O[C@H](CO)[C@@H](O)[C@H](O)[C@H]2O)[C@@H]2[C@@H](C)[C@@H](OC(=O)C3=CO[C@@H](O[C@@H]4O[C@H](CO)[C@@H](O)[C@H](O)[C@H]4O)[C@@H]4[C@@H](C)[C@@H](OC(C)=O)C[C@H]34)C[C@H]12	-4.29%
CC(C)C#Cc1ccc2c(c1)O[C@H](CN(C)CC1CCOCC1)[C@@H](C)CN([C@H](C)CO)S2(=O)=O	0.383%

SMILES	inhibition
O=C(N[C@@H]1CC[C@@H](CC(=O)N2CCc3ccccc3C2)O[C@@H]1CO)C1CCOCC1	-3.58%
CC(C)NC(=O)N[C@@H]1C=C[C@@H](CC(=O)N2CCCCC2)O[C@@H]1CO	7.89%
COc1ccccc1-c1cccc(-c2nc(C(=O)N3CCN(C)CC3)cc3c2[C@H](CCO)N([S@@](=O)C(C)(C)C)C3)c1	1.13%
CO[C@@H]1CN(C)C(=O)c2cc(NC(=O)NC3CCCCC3)ccc2OC[C@H](C)N(CC2CC2)C[C@H]1C	-6.48%
COc1cccc(NC(=O)Nc2ccc3c(c2)C(=O)N(C)C[C@@H](OC)[C@H](C)CN(CC2CC2)[C@H](C)CO3)c1	-8.45%
C[C@@H]1CN([C@@H](C)CO)C(=O)c2cc(Br)cnc2O[C@H]1CN(C)Cc1ccc(-c2ccccc2)cc1	32.3%
CCCCc1nn(-c2ccccc2C(F)(F)F)c(=O)n1Cc1ccc(-c2ccccc2S(=O)(=O)NC(=O)c2sccc2C)cc1	62% (active)
O=C(CCCCCCC(=O)Nc1ccccc1O)N/N=C/c1ccc(C(F)(F)F)cc1	-17.5%
COc1cccc(-c2ccc3c(c2)O[C@H](CN(C)C(=O)c2ccccc2F)[C@@H](C)CN([C@@H](C)CO)S3(=O)=O)c1	0.0695%
O=C(C[C@H]1C[C@H]2c3cc(NC(=O)Nc4ccccc4)ccc3O[C@H]2[C@H](CO)O1)NC1CCCC1	2.44%
O=C(N[C@H]1CC[C@@H](CCNC(=O)C2CCC2)O[C@@H]1CO)c1ccncc1	-3.82%
CCC(=O)Nc1ccc2c(c1)C(=O)N(C)C[C@H](OC)[C@@H](C)CN(C(=O)c1cnccn1)[C@@H](C)CO2	11.1%
CO[C@@H]1CN(C)C(=O)c2ccc(NC(=O)Nc3c(C)noc3C)cc2OC[C@@H](C)N(C(=O)Nc2cccc(Cl)c2)C[C@H]1C	-3.56%
CO[C@@H]1CN(C)C(=O)c2ccc(NC(=O)C3CC3)cc2OC[C@@H](C)N(Cc2ccncc2)C[C@@H]1C	8.95%
COc1ccccc1CNC(=O)C[C@H]1C[C@H]2c3cc(NS(=O)(=O)c4ccc(F)cc4)ccc3O[C@H]2[C@@H](CO)O1	-7.14%
C[C@H](CO)N1C[C@H](C)[C@@H](CN(C)C(=O)c2ccccc2)OCCCC[C@H](C)Oc2ccc(NC(=O)c3ccccc3)cc2C1=O	-18.6%
CO[C@@H](CN(C)S(=O)(=O)c1ccc(C)cc1)[C@@H](C)CN([C@@H](C)CO)S(=O)(=O)c1cccc(Cl)c1	9.64%
CCCNC(=O)N1C[C@@H](C)[C@@H](OC)CN(C)C(=O)c2ccc(NC(=O)CCC)cc2OC[C@H]1C	-3.61%
COc1cccc(S(=O)(=O)N[C@@H]2C=C[C@H](CC(=O)NC3CCC3)O[C@H]2CO)c1	4.61%
O=C(Nc1ccccc1F)N[C@@H]1CC[C@H](CCNC(=O)C2CC2)O[C@@H]1CO	-5.22%
